Reference: PubChem BioAssay (EPA / NIEHS)
Values joined by “and” are separate entries in the source; they are usually repeats but may differ in a detail not shown here. Equal entries are not always repeated. Active and inactive are the calls of the source. Rule for the calls: active = hit-call score of the fitted dose curve at least 0.9, where 1 is the maximum; inactive = score below 0.9.

Assays:
[1] = ATG_CMV_CIS: Attagene CIS-FACTORIAL HepG2 Assay for human CMV (Internal Marker) (AID 2282928); conditions: HepG2 CMV promoter reporter, transcription factor profiling; actives raise or lower the signal;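 note: endpoint acts as a background internal control marker rather than a target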
Procedure, shortened: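 Bidirectional fits against DMSO are applied to reporter mRNA, read by RT-PCR with capillary electrophoresis, from HepG2 cells exposed 24 h. The endpoint serves as an internal CMV background marker within the cis-factorial reporter panel.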

[2] = ATG_DR4_LXR_CIS: Attagene CIS-FACTORIAL HepG2 Assay for human Liver X Receptor (LXR), DR4 submotif (AID 2282929); conditions: HepG2 Attagene DR4 cis-reporter, mRNA transcription; actives raise or lower the signal
Procedure, shortened: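 DR4 cis-reporter in HepG2, 24 h exposure. Detection: RT-PCR, 6-FAM labelling, CE fragment analysis. Endpoint fitted bidirectionally, DMSO = baseline.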

[3] = target: Aryl hydrocarbon receptor (Homo sapiens) (UniProt P35869); experiment: ATG_Ahr_CIS: Attagene CIS-FACTORIAL HepG2 Assay for human Aryl Hydrocarbon Receptor (Ahr) (AID 2282930); conditions: HepG2 AhR cis-factorial reporter transcription; actives raise or lower the signal
Procedure, shortened: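 Read-out: reporter mRNA quantified by RT-PCR with fluorescent primer extension and capillary electrophoresis. Human HepG2 liver cells carried transfected cis-promoter reporter units and were exposed to chemical for 24 h; gain or loss fitted relative to DMSO.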

[4] = ATG_AP_1_CIS: Attagene CIS-FACTORIAL HepG2 Assay for human Activator Protein 1 (AP-1) (AID 2282931); conditions: HepG2 Attagene cis-factorial AP-1 reporter mRNA; actives raise or lower the signal
Procedure, shortened: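 Cis-regulated reporter units transiently expressed in HepG2 report endogenous transcription-factor activity. Signal: reporter mRNA at 24 h, via RT-PCR and fluorescent capillary electrophoresis. Endpoint derived by bidirectional fitting, DMSO as negative control.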

[5] = ATG_AP_2_CIS: Attagene CIS-FACTORIAL HepG2 Assay for human Activator Protein 2 (AP-2) (AID 2282932); conditions: HepG2 AP-2 cis-reporter, Attagene transcription factor profiling; actives raise or lower the signal
Procedure, shortened: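 Read-out: fluorescent reporter mRNA via RT-PCR and capillary electrophoresis, 24 h post-dose in transiently transfected HepG2. Endogenous factors drive cis-promoter reporters; gain or loss of signal fitted bidirectionally against DMSO.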

[6] = ATG_BRE_CIS: Attagene CIS-FACTORIAL HepG2 Assay for human Bone Morphogenetic Protein (BMP) Response Element (BRE) (AID 2282933); conditions: HepG2 BMP response element reporter, Attagene transcription factor profiling; actives raise or lower the signal
Procedure, shortened: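 Transient MRTU transfection of human HepG2 liver cells; 24 h compound treatment; total RNA isolated, reverse-transcribed, PCR-amplified, 6-FAM labelled, HpaI-cut, capillary electrophoresis. DMSO = negative control/baseline, bidirectional fit.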

[7] = target: Retinoic acid receptor alpha (Homo sapiens) (UniProt P10276); experiment: ATG_DR5_RAR_CIS: Attagene CIS-FACTORIAL HepG2 Assay for human Retinoic Acid Receptor Alpha (RARE), DR5 submotif (AID 2282934); conditions: HepG2 Attagene cis-factorial RARE DR5 reporter, mRNA; actives raise or lower the signal;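 for AC50: reporter responds to endogenous RAR alpha beta and gamma in HepG2 not RARA alone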
Procedure, shortened: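 Read-out: DR5-driven reporter transcript measured by RT-PCR, 6-FAM primer extension, HpaI digest and capillary electrophoresis. Human HepG2 liver cells carry transiently transfected cis-element reporter constructs; dosing lasts 24 h. Gain or loss of signal fitted against DMSO baseline.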

[8] = target: Transcription factor E2F1 (Homo sapiens) (UniProt Q01094); experiment: ATG_E2F_CIS: Attagene CIS-FACTORIAL HepG2 Assay for human E2F Transcription Factor 1 (AID 2282935); conditions: HepG2 Attagene cis-reporter, E2F reporter RNA transcripts; actives raise or lower the signal
Procedure, shortened: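 Transient MRTU transfection of HepG2; 24 h compound exposure; RNA → oligo(dT) RT → PCR → FAM label → HpaI cut → CE fluorescence. Gain/loss of signal fit against DMSO.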

[9] = ATG_E_Box_CIS: Attagene CIS-FACTORIAL HepG2 Assay for human Enhancer Box (E-box) (AID 2282936); conditions: HepG2 E-box cis-reporter transcription, actives raise or lower the signal
Procedure, shortened: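 Transiently transfected HepG2, endogenous TF-driven reporters, 24 h dosing. Readout: RT-PCR plus capillary electrophoresis of fluorescent reporter fragments. Gain or loss of signal fitted bidirectionally against DMSO baseline.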

[10] = ATG_M_61_CIS: Attagene CIS-FACTORIAL HepG2 Assay for M61 Transcription Factor (Internal Marker) (AID 2282937); conditions: HepG2 Attagene CIS-FACTORIAL M61 internal marker reporter; actives raise or lower the signal
Procedure, shortened: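 Background-control endpoint: HepG2 cells with cis-regulated reporter constructs, 24 h exposure, reporter mRNA detected via fluorescent primer extension and capillary electrophoresis; values from bidirectional fitting with DMSO baseline.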

Chain of Transcription factor E2F1 (Homo sapiens) (Q01094 whole entry, looked up): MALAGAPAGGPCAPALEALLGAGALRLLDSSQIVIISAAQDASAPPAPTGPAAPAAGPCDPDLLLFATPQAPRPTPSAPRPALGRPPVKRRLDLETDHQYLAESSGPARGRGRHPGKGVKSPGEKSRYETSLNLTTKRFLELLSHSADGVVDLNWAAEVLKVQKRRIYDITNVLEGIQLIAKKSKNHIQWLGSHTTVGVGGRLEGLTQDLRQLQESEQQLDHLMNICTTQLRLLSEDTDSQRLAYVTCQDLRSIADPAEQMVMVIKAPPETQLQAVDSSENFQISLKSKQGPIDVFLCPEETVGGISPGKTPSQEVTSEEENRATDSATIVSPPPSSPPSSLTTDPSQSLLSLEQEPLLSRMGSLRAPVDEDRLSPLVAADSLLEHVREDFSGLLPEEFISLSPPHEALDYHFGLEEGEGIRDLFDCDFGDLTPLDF
Chain of Retinoic acid receptor alpha (Homo sapiens) (P10276 whole entry, looked up): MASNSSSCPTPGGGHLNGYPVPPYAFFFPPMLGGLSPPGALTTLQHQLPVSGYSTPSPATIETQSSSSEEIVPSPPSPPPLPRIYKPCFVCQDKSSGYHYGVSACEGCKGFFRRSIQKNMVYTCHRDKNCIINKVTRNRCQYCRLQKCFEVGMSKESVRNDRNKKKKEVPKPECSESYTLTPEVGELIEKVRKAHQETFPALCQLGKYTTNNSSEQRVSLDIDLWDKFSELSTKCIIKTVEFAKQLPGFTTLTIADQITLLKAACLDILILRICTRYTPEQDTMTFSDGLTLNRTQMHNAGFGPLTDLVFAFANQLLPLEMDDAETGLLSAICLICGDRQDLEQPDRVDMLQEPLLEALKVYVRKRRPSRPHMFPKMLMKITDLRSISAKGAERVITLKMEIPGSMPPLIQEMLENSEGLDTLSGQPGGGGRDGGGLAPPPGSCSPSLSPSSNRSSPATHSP
Chain of Aryl hydrocarbon receptor (Homo sapiens) (P35869 whole entry, looked up): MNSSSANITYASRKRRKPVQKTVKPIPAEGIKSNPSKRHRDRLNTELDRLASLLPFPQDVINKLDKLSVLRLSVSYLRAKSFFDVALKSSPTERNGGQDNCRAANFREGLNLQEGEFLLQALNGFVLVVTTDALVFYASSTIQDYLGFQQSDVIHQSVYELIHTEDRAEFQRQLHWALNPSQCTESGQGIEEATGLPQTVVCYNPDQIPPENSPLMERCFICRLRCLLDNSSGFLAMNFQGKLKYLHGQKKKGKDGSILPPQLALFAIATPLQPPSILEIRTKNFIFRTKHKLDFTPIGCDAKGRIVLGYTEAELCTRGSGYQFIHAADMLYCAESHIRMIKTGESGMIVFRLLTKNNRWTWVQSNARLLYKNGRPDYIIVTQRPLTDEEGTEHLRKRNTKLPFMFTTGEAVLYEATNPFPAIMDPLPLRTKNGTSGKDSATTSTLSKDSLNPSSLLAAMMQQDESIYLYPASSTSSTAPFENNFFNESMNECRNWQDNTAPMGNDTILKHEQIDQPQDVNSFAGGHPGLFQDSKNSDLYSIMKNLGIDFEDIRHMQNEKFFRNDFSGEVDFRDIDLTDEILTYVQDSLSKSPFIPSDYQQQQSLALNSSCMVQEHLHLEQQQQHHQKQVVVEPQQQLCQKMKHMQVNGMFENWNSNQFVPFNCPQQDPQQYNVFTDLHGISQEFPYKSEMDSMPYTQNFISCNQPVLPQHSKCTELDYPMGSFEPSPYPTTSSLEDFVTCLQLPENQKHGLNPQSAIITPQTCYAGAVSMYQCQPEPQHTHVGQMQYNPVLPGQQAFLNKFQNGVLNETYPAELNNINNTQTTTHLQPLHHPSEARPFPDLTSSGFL

CCOC(=O)CC(=O)CCl
AC50 [1]: 65.7 µM (active)
AC50 [2]: 61.6 µM (active)
outcome [3]: inactive
AC50 [4]: 75.2 µM (active)
AC50 [5]: 44 µM (active)
outcome [6]: inactive
outcome [7]: inactive
outcome [8]: inactive
AC50 [9]: 128 µM (active)
outcome [10]: inactive

Clc1cccc(Cl)c1
outcome [1]: inactive
outcome [2]: inactive
outcome [3]: inactive
outcome [4]: inactive
outcome [5]: inactive
outcome [6]: inactive
outcome [7]: inactive
outcome [8]: inactive
outcome [9]: inactive
outcome [10]: inactive

O=C(O)COc1ccc(Cl)cc1
outcome [1]: inactive
outcome [2]: inactive
outcome [3]: inactive
outcome [4]: inactive
outcome [5]: inactive
outcome [6]: inactive
outcome [7]: inactive
outcome [8]: inactive
outcome [9]: inactive
outcome [10]: inactive

O=C(CCl)Nc1ccccc1
outcome [1]: inactive
AC50 [2]: 76 µM (active)
outcome [3]: inactive
outcome [4]: inactive
AC50 [5]: 44 µM (active)
AC50 [6]: 5.35 µM (active)
outcome [7]: inactive
AC50 [8]: 147 µM (active)
AC50 [9]: 73.5 µM (active)
outcome [10]: inactive

CC(F)(F)CC(F)(F)F
outcome [1]: inactive
outcome [2]: inactive
outcome [3]: inactive
outcome [4]: inactive
outcome [5]: inactive
outcome [6]: inactive
outcome [7]: inactive
outcome [8]: inactive
outcome [10]: inactive

CCCCN(CCCC)C(=S)S
AC50 [1]: 162 µM (active)
AC50 [2]: 100 µM (active)
outcome [3]: inactive
AC50 [4]: 171 µM (active)
outcome [5]: inactive
AC50 [6]: 146 µM (active)
AC50 [7]: 100 µM (active)
outcome [8]: inactive
AC50 [9]: 130 µM (active)
outcome [10]: inactive

COc1nn(C(=O)NS(=O)(=O)c2ccccc2OC(F)(F)F)c(=O)n1C
outcome [1]: inactive
outcome [2]: inactive
outcome [3]: inactive
outcome [4]: inactive
outcome [5]: inactive
outcome [6]: inactive
outcome [7]: inactive
outcome [8]: inactive
outcome [9]: inactive
outcome [10]: inactive

C=CCCl
outcome [1]: inactive
outcome [2]: inactive
outcome [3]: inactive
outcome [4]: inactive
outcome [6]: inactive
outcome [7]: inactive
outcome [8]: inactive
outcome [9]: inactive
outcome [10]: inactive

O=c1[nH]c(=O)n(Cl)c(=O)n1Cl
outcome [1]: inactive
outcome [2]: inactive
outcome [3]: inactive
outcome [4]: inactive
outcome [5]: inactive
outcome [8]: inactive
outcome [9]: inactive
outcome [10]: inactive

OC(Cc1ccccc1Cl)(Cn1[nH]cnc1=S)C1(Cl)CC1 (stereo not given)
outcome [1]: inactive
outcome [2]: inactive
outcome [3]: inactive
AC50 [4]: 53 µM (active)
outcome [6]: inactive
outcome [7]: inactive
outcome [8]: inactive
outcome [9]: inactive
outcome [10]: inactive

BrCC(Br)c1ccccc1 (stereo not given)
outcome [1]: inactive
outcome [2]: inactive
outcome [3]: inactive
outcome [4]: inactive
outcome [5]: inactive
outcome [7]: inactive
outcome [8]: inactive
outcome [10]: inactive

O=NN1CCOCC1
outcome [1]: inactive
outcome [2]: inactive
outcome [3]: inactive
outcome [4]: inactive
outcome [6]: inactive
outcome [7]: inactive
outcome [8]: inactive
outcome [9]: inactive
outcome [10]: inactive

OCC(c1ccc(Cl)cc1)c1ccc(Cl)cc1
AC50 [1]: 45.2 µM (active)
AC50 [2]: 50.2 µM (active)
outcome [3]: inactive
AC50 [4]: 51.6 µM (active)
outcome [5]: inactive
outcome [7]: inactive
outcome [9]: inactive
outcome [10]: inactive

Cc1cc(Cl)ccc1N
outcome [1]: inactive
outcome [2]: inactive
AC50 [3]: 41.4 µM (active) and 33 µM (active)
outcome [4]: inactive
outcome [5]: inactive
outcome [7]: inactive
outcome [10]: inactive

CCCCOP(=O)(CCCC)OCCCC
outcome [1]: inactive
outcome [2]: inactive
outcome [3]: inactive
outcome [4]: inactive
outcome [6]: inactive
outcome [7]: inactive
outcome [8]: inactive
outcome [10]: inactive

COP(=S)(OC)Oc1cc(Cl)c(I)cc1Cl
AC50 [1]: 50.2 µM (active)
AC50 [2]: 46.6 µM (active)
outcome [3]: inactive
outcome [4]: inactive
outcome [6]: inactive
outcome [7]: inactive
outcome [8]: inactive
AC50 [9]: 34.7 µM (active)
outcome [10]: inactive

CN(CCCC(O)c1cccnc1)N=O (stereo not given)
outcome [1]: inactive
outcome [2]: inactive
outcome [3]: inactive
outcome [4]: inactive
outcome [5]: inactive
outcome [7]: inactive
outcome [8]: inactive
outcome [9]: inactive
outcome [10]: inactive

CCN(CCO)CCO
outcome [1]: inactive
outcome [2]: inactive
outcome [3]: inactive
outcome [4]: inactive
outcome [6]: inactive
outcome [7]: inactive
outcome [9]: inactive
outcome [10]: inactive

CCCCCCCCCCCCCCC(Br)C(=O)O (stereo not given)
outcome [1]: inactive
AC50 [2]: 27.4 µM (active)
outcome [3]: inactive
AC50 [4]: 173 µM (active)
AC50 [5]: 100 µM (active)
AC50 [7]: 26.9 µM (active)
AC50 [8]: 108 µM (active)
outcome [9]: inactive
AC50 [10]: 183 µM (active)

O=C(NC(=O)c1c(F)cccc1F)Nc1cc(Cl)c(OC(F)(F)C(F)C(F)(F)F)cc1Cl (stereo not given)
outcome [1]: inactive
outcome [2]: inactive
AC50 [3]: 27.7 µM (active)
AC50 [4]: 100 µM (active)
outcome [6]: inactive
outcome [7]: inactive
outcome [8]: inactive
outcome [9]: inactive
outcome [10]: inactive

Cl[C@H]1OCCO[C@@H]1Cl
outcome [1]: inactive
outcome [2]: inactive
outcome [3]: inactive
outcome [4]: inactive
outcome [6]: inactive
outcome [7]: inactive
outcome [8]: inactive
outcome [10]: inactive

Oc1c(Br)cc(Br)cc1Br
outcome [1]: inactive
outcome [2]: inactive
AC50 [3]: 49.5 µM (active)
AC50 [4]: 27.7 µM (active)
AC50 [6]: 126 µM (active)
outcome [7]: inactive
outcome [8]: inactive
AC50 [9]: 30.4 µM (active)
outcome [10]: inactive

CCCSP(=S)(OCC)Oc1ccc(Cl)cc1Cl (stereo not given)
outcome [1]: inactive
outcome [2]: inactive
outcome [3]: inactive
AC50 [4]: 31.7 µM (active)
outcome [6]: inactive
outcome [7]: inactive
outcome [8]: inactive
outcome [9]: inactive
outcome [10]: inactive

OC[C@@H](O)[C@H]1O[C@@H]2O[C@H](C(Cl)(Cl)Cl)O[C@@H]2[C@H]1O
outcome [1]: inactive
outcome [2]: inactive
outcome [3]: inactive
outcome [4]: inactive
outcome [6]: inactive
outcome [7]: inactive
outcome [9]: inactive
outcome [10]: inactive

Oc1cc(Cl)c(Cl)cc1Cl
AC50 [1]: 27.2 µM (active)
outcome [2]: inactive
outcome [3]: inactive
AC50 [4]: 25.9 µM (active)
outcome [5]: inactive
outcome [8]: inactive
outcome [9]: inactive
outcome [10]: inactive

Nc1c(Oc2ccccc2)cc(O)c2c1C(=O)c1ccccc1C2=O
outcome [1]: inactive
outcome [2]: inactive
AC50 [3]: 1.71 µM (active)
outcome [4]: inactive
AC50 [6]: 13.2 µM (active)
outcome [7]: inactive
outcome [8]: inactive
outcome [9]: inactive
outcome [10]: inactive
